# Screening data (PubChem BioAssay)
# p97 inhibitor: inhibitors of human p97 ATPase, primary screen, biochemical; hit rate 0.42% among 220,000; inhibition, % at 8 µM; AID 1481, 2009; recombinant p97 ATPase, Kinase-Glo ATP luminescence, 3 h; in the data active = inhibition above about 15%;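 also: 0% = DMSO vehicle and 100% = wells lacking enzyme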
# Arbovirus anti: antivirals against arbovirus infection, primary screen, cell-based, full library, 10K replicate subset; inhibition, % at 10 µM; hit rate 0.37% among 200,000; arbovirus infection cell-based antiviral screen; in the data active = inhibition above about 30%
# PGE2 EP2 inh: human EP2 receptor antagonists, primary screen, TR-FRET cAMP, C6 glioma cells; hit rate 0.52% among 260,000; inhibition, % at 25 µM; C6 glioma cells expressing human EP2; cells stimulated with saturating PGE2; Prostaglandin E2 receptor EP2 subtype (Homo sapiens), P43116; AID 1422, 2008;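 active = percent inhibition above 40 after rounding to a whole number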;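 also: rat C6 glioma host cells with rolipram phosphodiesterase inhibitor present; the protocol text gives 20 µM as final concentration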
# Hck-Nef inh: inhibitors of Nef-activated human Hck kinase, primary screen, biochemical, Z-Lyte FRET, 384-well, Hck-YEEI; Tyrosine-protein kinase HCK (Homo sapiens), P08631; Recombinant Hck-YEEI plus Nef, Z-Lyte FRET kinase assay; hit rate 0.68% among 220,000; inhibition, % at 20 µM;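 active = Hck-Nef kinase inhibition above about 50%, limit read from the data; inactive = inhibition below that limit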;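 also: 0% = DMSO with Hck plus Nef and 100% = Hck alone without Nef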
# Target sequence (P08631 whole entry, looked up): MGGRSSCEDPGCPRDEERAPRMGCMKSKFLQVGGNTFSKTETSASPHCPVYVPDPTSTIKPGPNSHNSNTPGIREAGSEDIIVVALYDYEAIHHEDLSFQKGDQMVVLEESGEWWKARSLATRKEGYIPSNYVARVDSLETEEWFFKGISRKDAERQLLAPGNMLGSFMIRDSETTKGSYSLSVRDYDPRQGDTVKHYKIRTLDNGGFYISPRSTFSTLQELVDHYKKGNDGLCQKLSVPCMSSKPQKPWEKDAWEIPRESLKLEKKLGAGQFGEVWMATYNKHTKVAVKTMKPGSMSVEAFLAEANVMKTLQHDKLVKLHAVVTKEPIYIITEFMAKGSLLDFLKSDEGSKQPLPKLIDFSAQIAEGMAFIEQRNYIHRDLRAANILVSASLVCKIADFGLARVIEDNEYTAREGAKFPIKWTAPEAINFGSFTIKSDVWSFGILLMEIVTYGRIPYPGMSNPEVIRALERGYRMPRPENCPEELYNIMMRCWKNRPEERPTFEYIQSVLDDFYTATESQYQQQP
# EP2 mod: EP2 receptor modulators, cAMP readout, primary screen, cell-based, HTRF cAMP, PGE2 stimulation | induction, % at 25 µM | AID 940, 2007 | Prostaglandin E2 receptor EP2 subtype (Homo sapiens), P43116 | hit rate 0.83% among 260,000 | EP2-expressing cells, cAMP HTRF FRET, PGE2 co-stimulation;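 active = compounds whose cAMP rise, as percent of the full-agonist control response, exceeds 60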;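 also: rat C6 glioma line stably carrying human EP2 under a CMV promoter; the protocol text gives 20 µM as final concentration; 100% = response of wells given 1 µM PGE2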
# EP2 confirm: cAMP induction in EP2, EP4, beta2-AR and parental cells, confirmation, counter-screen for EP2 modulator project, cell-based, five parallel assays, C6 glioma, HEK293; shares compounds with EP2 mod; cAMP HTRF induction; plus low (about EC15) PGE2 agonist; calls only at 20 µM (by protocol); hit rate 47% among 1,300; AID 1080, 2008;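 active = cAMP induction above 50% in the main assay while under 30% in all four parallel counter assays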;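 also: rat C6 glioma cells stably expressing human EP2 receptor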
# p97 inh conf: p97 ATPase inhibitors, retest, confirmation, biochemical; shares compounds with p97 inhibitor; inhibition, % at 8 µM; hit rate 44% among 760; recombinant p97 ATPase, Kinase-Glo ATP luminescence;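 active = percent inhibition of p97 ATPase above a set limit, the primary screen's mean plus 3 SD, cut at about 15% in these data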;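 also: 0% = DMSO wells and 100% = wells lacking p97 protein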
# Hck-Nef confirm: retest of Hck:Nef kinase inhibitor hits, confirmation, biochemical, Z-Lyte FRET, 384-well, p-Tyr peptide counterscreen; shares compounds with Hck-Nef inh; Recombinant Hck-YEEI:Nef, Z-Lyte FRET kinase assay; calls only at 10 µM; hit rate 28% among 1,300; AID 463188, 2010;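 active = average inhibition of at least 50%, with Z-scores no higher than 3 in both the phospho-tyrosine peptide and fluorescence counterscreens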
# The depositor's hits bear a star; i = inactive; . = not tested or not shown; + = active, no number; ! = not active in a repeat. Rows were chosen to be rich in hits. Some 2.4% of all compounds tested hit in one or more screens of this group.
SMILES,p97 inhibitor,Arbovirus anti,PGE2 EP2 inh,Hck-Nef inh,EP2 mod,EP2 confirm,others
O=C(NC(Cc1ccccc1)C(=O)N1CCC2(CC1)OCCO2)C1CCCCC1 (centres undefined),-0.5,-6.5,2.8,1.4,5.7,.,
CN(C)CCN(C(=O)Cc1csc(-c2cccc(F)c2)n1)C1CCCC1,.,.,13.1,.,-59.8,.,
Cc1cc(C)c2[nH]c(=O)c(CN(CCCO)C3(c4nnnn4C4CCCCC4)CCCCC3)cc2c1,.,.,11.6,.,19.9,.,
C[C@@H](Cc1ccc(Cl)cc1Cl)NO,.,.,31.9,.,19.9,.,
Cn1ccnc1C1(O)CC2CCC(C1)N2CC(=O)NCc1ccc(F)cc1 (centres undefined),.,.,.,.,-75.5,.,
Cc1cc2c(C(C)C)c(O)c(O)c(C=O)c2c(O)c1-c1c(C)cc2c(C(C)C)c(O)c(O)c(C=O)c2c1O,20.6*!,-43.4,47.4*!,102.3*,6.9,.,p97 inh conf=77.2*
NC(=NCCC[C@H](N)C(=O)O)N[N+](=O)[O-],.,.,12.2,.,85.6*!,i,
CC(C)c1nccn1Cc1ccc(Cl)cc1Cl,.,.,-1.7,.,106.0*,i,
CC1=NN(c2ccccc2)C(=O)[C@H]1N=Nc1ccc([As](=O)(O)O)c(O)c1,.,.,42.6*,.,46.3,.,
CN(C)CCN(Cc1ccccc1F)C(=O)Cc1nc2ccccc2[nH]1,.,.,9.0,.,-29.2,.,
CCCCCCCCCc1ccc(O)cc1,.,.,9.2,.,54.9,i,
O=C(CNC1CCCCC1)N1CCC2(CC1)OCCO2,-1.1,7.5,7.5,-19.7,72.7*!,i,
Clc1ccccc1C1NCc2ccccc2-n2cccc21 (centres undefined),-0.6,7.1,7.3,5.1,68.5*,+,
CC(N)[C@H](O)c1ccc(O)c(O)c1 (some centres undefined),.,.,18.3,.,11.3,.,
COc1cc2c(cc1O)C[C@@H]1c3c(cc(O)c(OC)c3-2)CCN1C,.,.,12.9,.,-9.8,.,
CN1CCc2cc(O)cc3c2[C@H]1Cc1ccc(O)c(O)c1-3,.,.,102.4*!,.,13.4,.,
CC(=O)N1CCCc2cc(C(O)CN3CC=C(c4ccccc4)CC3)ccc21 (centres undefined),.,.,1.3,.,-51.0,.,
CC(C)(C)P(=O)(NCc1ccccc1)c1ccccc1 (centres undefined),16.3*,6.0,6.5,18.1,27.5,.,p97 inh conf=2.6
CC(C)CCNC(=O)c1c(N)n(CC2CCCO2)c2nc3ccccc3nc12 (centres undefined),-1.5,-49.0,4.0,57.6*,69.4*,+,Hck-Nef confirm=i
COC[C@H]1OC(=O)c2coc3c2[C@@]1(C)C1=C(C3=O)C2CCC(=O)[C@@]2(C)C[C@H]1OC(C)=O (some centres undefined),.,.,14.5,.,50.1,i,
CC(C)[C@]1(O)[C@@H](OC(=O)c2ccc[nH]2)[C@@]2(O)[C@@]3(C)C[C@]4(O)O[C@@]5([C@H](O)[C@@H](C)CC[C@@]35O)[C@@]2(O)[C@@]41C,.,.,51.1*,.,5.9,.,
COc1ccc(C2(O)CC3CCC(C2)N3Cc2cc(OC)c(OC)cc2C)cc1 (centres undefined),.,.,4.5,.,-48.5,.,
CCC(C)N1CCN(Cc2cc(OC)c(OC)cc2OC)CC1 (centres undefined),.,.,8.8,.,-46.7,.,
O=C1NC(=S)NC(=O)C1=Cc1cccc2cc3ccccc3cc12,11.4,.,97.7*!,0.9,-41.7,.,
COc1cc(OC)c(OC)cc1CNCCc1ccc(OC)c(OC)c1,5.5,9.0,7.6,6.3,67.3*,i,
SMILES,p97 inhibitor,Arbovirus anti,PGE2 EP2 inh,Hck-Nef inh,EP2 mod,EP2 confirm,others
CCOC(=O)c1cn2nc(OP(=S)(OCC)OCC)cc2nc1C,-10.1,3.6,10.1,1.0,44.5,.,
CCOP(=S)(OCC)Oc1nc(Cl)c(Cl)cc1Cl,.,.,6.9,.,68.2*,+,
CN1C2CC3C[C@H]1C(O3)C2O (some centres undefined),.,.,13.7,.,-5.3,.,
C[C@H](N)[C@H](O)c1ccc(O)c(O)c1,.,.,8.3,.,74.4*,i,
COc1cccc(C2(NC(=O)c3cnn(C(C)C)c3)CCCC2)c1,.,.,.,.,-14.4,.,
CC(=O)O[C@H]1CC[C@H]2[C@H]3CCC4=C[C@@H](C5SCCS5)[C@H](OC(C)=O)C[C@]4(C)[C@@H]3CC[C@]12C,.,.,30.0,.,28.0,.,
COc1ccccc1/C=C/CN1C2CCC1CC(O)(c1nccn1C)C2 (centres undefined),.,.,7.1,.,10.8,.,
Cc1ccc(NC(=O)CN2C3CCC2CC(O)(c2ccco2)C3)cc1F (centres undefined),.,.,.,.,-70.6,.,
O=C(c1cn(Cc2ccccc2)c2ccccc12)C1CC1,0.8,1.0,11.5,4.1,65.5*,i,
c1cncc(CNCC2CCCCC2)c1,.,.,6.7,.,-2.4,.,
O=C(CN1C2CCC1CC(O)(c1ccco1)C2)Nc1ccccc1C(F)(F)F (centres undefined),.,.,.,.,-12.8,.,
COc1ccc(N2C(=O)NC(=O)/C(=C/c3ccc4c(c3)Cc3ccccc3-4)C2=O)cc1,-2.1,-5.1,11.5,87.1*,-26.1,.,
CCCN1CCc2cc(O)cc3c2[C@H]1Cc1ccc(O)c(O)c1-3,.,.,76.8*!,.,9.2,.,
Cc1ccc(C2=CCN(CC(=O)Nc3ccc4c(c3)OCCO4)CC2)o1,.,.,.,.,-83.5,.,
COc1ccc(-c2nc(C)sc2CC(=O)N(C)CCN(C)C)cc1OC,.,.,2.8,.,-13.7,.,
C=CCc1cc(C=C2C(=O)N(C)C(=O)N(C)C2=O)cc(OCC)c1OCc1ccccc1,-6.3,-4.2,5.0,0.5,88.3*,i,
O=P(O)(O)c1ccccc1 (tested in a mixture with another compound),.,.,10.8,.,25.0,.,
O=P(O)(OP(=O)(O)c1ccccc1)c1ccccc1 (tested in a mixture with another compound),.,.,48.5*,.,33.5,.,
CCOc1cccc(C2NCc3ccccc3-n3cccc32)c1O (centres undefined),2.3,6.3,14.6,0.4,18.3,.,
